Article PMC7862700, “An all-to-all approach to the identification of sequence-specific readers for epigenetic DNA modifications on cytosine”

Experiments:
Test in all cases: DAPPL (digital affinity profiling via proximity ligation, sequencing); 10 mM Tris-HCl pH 7.5, 50 mM NaCl, 1 mM DTT, 4% glycerol, room temperature, 30 min; GST-TFs on glutathione beads, 16-mer random dsDNA library, 0.1% formaldehyde crosslink after washing; high values mean tight binding
FLI1 = biological target: T1, FLI1 (Homo sapiens, UniProt Q01543 1-452); conditions: protein: recombinant; tags: N-terminal GST; dsDNA, one strand shown
T1 sequence: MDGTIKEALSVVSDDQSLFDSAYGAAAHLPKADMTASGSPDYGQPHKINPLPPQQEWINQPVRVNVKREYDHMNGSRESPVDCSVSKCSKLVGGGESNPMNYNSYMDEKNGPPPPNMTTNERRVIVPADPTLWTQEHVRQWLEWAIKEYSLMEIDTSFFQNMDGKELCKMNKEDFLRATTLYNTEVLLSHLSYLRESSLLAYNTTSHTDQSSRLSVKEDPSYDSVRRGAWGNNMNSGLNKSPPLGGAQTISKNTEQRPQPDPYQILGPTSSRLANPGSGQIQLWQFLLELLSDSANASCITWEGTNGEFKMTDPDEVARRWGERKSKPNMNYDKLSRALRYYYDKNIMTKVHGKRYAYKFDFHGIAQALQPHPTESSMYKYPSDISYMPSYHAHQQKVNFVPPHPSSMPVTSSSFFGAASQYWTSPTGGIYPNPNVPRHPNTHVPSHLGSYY
Procedure, shortened: (§1)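 Pools were built from human transcription factors expressed in yeast as GST fusions, captured on glutathione beads and DNA-barcoded, along with a tag-only sample. Incubation with 200 nmole of a 16-mer random double-stranded DNA library lasted 30 min at room temperature in Tris/NaCl/DTT/glycerol buffer, and was followed by washing, 0.1% formaldehyde crosslinking, proximity ligation, PCR amplification and Illumina NextSeq500 sequencing. Binding signal is the quotient of each hexamer's read frequency for a factor and its frequency for the tag-only sample.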

ELK1 = biological target: T2, ELK1 (Homo sapiens, UniProt P19419 1-428); conditions: protein: recombinant; tags: N-terminal GST; dsDNA, one strand shown
T2 sequence: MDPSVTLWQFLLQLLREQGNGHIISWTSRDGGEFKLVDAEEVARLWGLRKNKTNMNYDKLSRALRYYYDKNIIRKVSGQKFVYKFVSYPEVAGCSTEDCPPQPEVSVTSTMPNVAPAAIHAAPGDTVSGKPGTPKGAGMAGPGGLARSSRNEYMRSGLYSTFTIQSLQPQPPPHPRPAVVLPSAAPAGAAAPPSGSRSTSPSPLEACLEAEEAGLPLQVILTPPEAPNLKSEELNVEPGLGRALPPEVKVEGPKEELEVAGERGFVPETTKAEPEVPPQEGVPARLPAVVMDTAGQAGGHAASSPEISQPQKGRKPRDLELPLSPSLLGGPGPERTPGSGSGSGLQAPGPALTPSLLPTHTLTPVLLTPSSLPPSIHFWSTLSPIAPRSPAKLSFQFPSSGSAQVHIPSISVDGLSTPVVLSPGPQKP
Procedure, shortened: as §1

GABPA = biological target: T3, GABPA (Homo sapiens, UniProt Q06546 1-454); conditions: protein: recombinant; tags: N-terminal GST; dsDNA, one strand shown
T3 sequence: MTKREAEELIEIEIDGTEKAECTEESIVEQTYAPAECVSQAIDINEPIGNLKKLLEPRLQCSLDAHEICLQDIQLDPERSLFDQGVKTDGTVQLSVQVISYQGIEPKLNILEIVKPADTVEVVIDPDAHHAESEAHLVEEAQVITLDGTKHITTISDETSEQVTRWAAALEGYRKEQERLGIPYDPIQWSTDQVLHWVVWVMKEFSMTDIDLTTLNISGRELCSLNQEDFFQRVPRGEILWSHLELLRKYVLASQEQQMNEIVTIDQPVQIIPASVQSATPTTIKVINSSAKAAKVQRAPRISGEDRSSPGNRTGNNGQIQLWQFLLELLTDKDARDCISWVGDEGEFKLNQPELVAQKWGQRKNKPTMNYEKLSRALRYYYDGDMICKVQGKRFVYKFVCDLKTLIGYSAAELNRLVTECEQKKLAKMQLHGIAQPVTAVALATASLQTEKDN
Procedure, shortened: as §1

ERG = biological target: T4, ERG (Homo sapiens, UniProt P11308 1-479); conditions: protein: recombinant; tags: N-terminal GST; dsDNA, one strand shown
T4 sequence: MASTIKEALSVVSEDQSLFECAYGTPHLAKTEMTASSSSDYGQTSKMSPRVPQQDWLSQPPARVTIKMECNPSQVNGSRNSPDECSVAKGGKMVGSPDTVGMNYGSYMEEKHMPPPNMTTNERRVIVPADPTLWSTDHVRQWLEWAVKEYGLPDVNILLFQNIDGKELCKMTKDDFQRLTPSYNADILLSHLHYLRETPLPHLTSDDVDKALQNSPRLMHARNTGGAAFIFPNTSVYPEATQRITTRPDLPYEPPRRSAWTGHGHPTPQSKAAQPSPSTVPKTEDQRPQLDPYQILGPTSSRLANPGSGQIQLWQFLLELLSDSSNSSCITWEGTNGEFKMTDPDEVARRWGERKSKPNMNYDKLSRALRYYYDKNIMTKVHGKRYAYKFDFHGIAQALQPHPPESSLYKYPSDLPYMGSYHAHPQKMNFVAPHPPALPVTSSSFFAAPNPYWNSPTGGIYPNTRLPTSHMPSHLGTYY
Procedure, shortened: as §1

ELF1 = ELF1 (Homo sapiens, UniProt P32519 1-619); conditions: protein: recombinant; tags: N-terminal GST; dsDNA, one strand shown
Procedure, shortened: as §1

EHF = biological target: T5, EHF (Homo sapiens, UniProt Q9NZC4 1-300); conditions: protein: recombinant; tags: N-terminal GST; dsDNA, one strand shown
T5 sequence: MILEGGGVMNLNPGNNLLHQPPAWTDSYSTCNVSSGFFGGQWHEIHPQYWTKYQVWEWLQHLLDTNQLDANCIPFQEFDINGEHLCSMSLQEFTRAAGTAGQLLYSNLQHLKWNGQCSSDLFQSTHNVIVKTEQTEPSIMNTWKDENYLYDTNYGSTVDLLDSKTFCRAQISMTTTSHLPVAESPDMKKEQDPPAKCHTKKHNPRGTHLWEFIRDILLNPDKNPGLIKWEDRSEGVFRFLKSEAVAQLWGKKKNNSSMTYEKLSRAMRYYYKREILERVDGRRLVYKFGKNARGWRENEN
Procedure, shortened: as §1

SPI1 = SPI1 (Homo sapiens, UniProt P17947 1-270); conditions: protein: recombinant; tags: N-terminal GST; dsDNA, one strand shown
Procedure, shortened: as §1

SPIB = SPIB (Homo sapiens, UniProt Q01892 1-262); conditions: protein: recombinant; tags: N-terminal GST; dsDNA, one strand shown
Procedure, shortened: as §1

ELK3 = biological target: T6, ELK3 (Homo sapiens, UniProt P41970 1-407); conditions: protein: recombinant; tags: N-terminal GST; dsDNA, one strand shown
T6 sequence: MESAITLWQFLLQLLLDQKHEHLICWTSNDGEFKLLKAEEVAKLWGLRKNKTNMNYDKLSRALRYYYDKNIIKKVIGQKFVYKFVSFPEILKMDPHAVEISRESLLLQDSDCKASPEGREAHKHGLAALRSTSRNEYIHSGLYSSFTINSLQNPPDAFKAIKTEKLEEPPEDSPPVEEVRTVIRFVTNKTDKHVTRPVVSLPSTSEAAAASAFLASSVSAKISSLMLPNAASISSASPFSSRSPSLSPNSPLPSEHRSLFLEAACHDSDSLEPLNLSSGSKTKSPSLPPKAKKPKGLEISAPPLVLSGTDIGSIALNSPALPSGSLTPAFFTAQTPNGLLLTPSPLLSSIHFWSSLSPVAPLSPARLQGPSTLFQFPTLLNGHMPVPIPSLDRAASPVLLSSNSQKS
Procedure, shortened: as §1

FEV = biological target: T7, FEV (Homo sapiens, UniProt Q99581 1-238); conditions: protein: recombinant; tags: N-terminal GST; dsDNA, one strand shown
T7 sequence: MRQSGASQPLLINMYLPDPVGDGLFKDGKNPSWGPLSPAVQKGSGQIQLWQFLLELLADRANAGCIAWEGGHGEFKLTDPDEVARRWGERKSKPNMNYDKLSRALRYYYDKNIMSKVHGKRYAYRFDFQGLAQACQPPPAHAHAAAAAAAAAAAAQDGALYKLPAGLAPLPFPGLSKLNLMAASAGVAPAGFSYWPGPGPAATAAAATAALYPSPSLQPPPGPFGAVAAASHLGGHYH
Procedure, shortened: as §1

ETV5 = ETV5 (Homo sapiens, UniProt P41161 1-510); conditions: protein: recombinant; tags: N-terminal GST; dsDNA, one strand shown
Procedure, shortened: as §1

HSF1 = HSF1 (Homo sapiens, UniProt Q00613 1-529); conditions: protein: recombinant; tags: N-terminal GST; chain copies: 3; dsDNA, one strand shown
Procedure, shortened: as §1

SPIC = biological target: T8, SPIC (Homo sapiens, UniProt Q8N5J4 1-248); conditions: protein: recombinant; tags: N-terminal GST; dsDNA, one strand shown
T8 sequence: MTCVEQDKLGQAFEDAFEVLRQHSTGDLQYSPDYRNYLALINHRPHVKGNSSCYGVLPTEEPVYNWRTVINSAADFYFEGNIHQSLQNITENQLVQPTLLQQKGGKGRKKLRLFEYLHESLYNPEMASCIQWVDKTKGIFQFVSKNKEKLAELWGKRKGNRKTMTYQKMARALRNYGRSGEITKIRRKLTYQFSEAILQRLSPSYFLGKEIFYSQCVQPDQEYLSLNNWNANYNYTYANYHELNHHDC
Procedure, shortened: as §1

ELF4 = ELF4 (Homo sapiens, UniProt Q99607 1-663); conditions: protein: recombinant; tags: N-terminal GST; dsDNA, one strand shown
Procedure, shortened: as §1

ELK4 = biological target: T9, ELK4 (Homo sapiens, UniProt P28324-2 1-405); conditions: protein: recombinant; tags: N-terminal GST; dsDNA, one strand shown
T9 sequence: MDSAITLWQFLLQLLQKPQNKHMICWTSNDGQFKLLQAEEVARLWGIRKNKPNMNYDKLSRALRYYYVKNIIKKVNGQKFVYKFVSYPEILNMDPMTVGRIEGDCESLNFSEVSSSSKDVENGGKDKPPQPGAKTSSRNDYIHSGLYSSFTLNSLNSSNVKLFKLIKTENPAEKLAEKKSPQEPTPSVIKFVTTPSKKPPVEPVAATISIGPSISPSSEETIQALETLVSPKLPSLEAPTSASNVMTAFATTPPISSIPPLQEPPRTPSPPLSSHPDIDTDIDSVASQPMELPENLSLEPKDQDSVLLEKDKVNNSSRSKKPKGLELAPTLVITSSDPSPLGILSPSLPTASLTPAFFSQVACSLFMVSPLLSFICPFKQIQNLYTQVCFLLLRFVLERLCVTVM
Procedure, shortened: as §1

ETV2 = biological target: T10, ETV2 (Homo sapiens, UniProt O00321 1-342); conditions: protein: recombinant; tags: N-terminal GST; dsDNA, one strand shown
T10 sequence: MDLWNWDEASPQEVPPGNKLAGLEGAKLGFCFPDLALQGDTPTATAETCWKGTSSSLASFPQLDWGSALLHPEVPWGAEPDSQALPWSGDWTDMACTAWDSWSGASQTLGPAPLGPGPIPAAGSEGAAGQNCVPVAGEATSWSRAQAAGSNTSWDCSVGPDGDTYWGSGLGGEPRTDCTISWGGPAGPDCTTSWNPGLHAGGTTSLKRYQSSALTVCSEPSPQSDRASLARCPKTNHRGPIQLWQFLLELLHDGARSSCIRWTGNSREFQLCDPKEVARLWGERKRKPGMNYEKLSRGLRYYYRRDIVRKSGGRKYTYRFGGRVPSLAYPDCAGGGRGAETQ
Procedure, shortened: as §1

ELF3 = biological target: T11, ELF3 (Homo sapiens, UniProt P78545 1-371); conditions: protein: recombinant; tags: N-terminal GST; dsDNA, one strand shown
T11 sequence: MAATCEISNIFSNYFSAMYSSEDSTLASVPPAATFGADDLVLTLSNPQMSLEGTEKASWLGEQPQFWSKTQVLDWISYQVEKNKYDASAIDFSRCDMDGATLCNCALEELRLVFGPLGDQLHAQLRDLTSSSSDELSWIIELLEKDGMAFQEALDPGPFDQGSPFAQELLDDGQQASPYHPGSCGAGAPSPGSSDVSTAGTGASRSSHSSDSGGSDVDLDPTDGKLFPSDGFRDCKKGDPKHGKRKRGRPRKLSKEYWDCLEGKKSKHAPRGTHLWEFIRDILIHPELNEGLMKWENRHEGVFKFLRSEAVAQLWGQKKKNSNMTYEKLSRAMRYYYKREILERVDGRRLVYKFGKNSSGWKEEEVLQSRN
Procedure, shortened: as §1

CRX = CRX (Homo sapiens, UniProt O43186 1-299); conditions: protein: recombinant; tags: N-terminal GST; dsDNA, one strand shown
Procedure, shortened: as §1

ETV1 = ETV1 (Homo sapiens, UniProt P50549 1-477); conditions: protein: recombinant; tags: N-terminal GST; dsDNA, one strand shown
Procedure, shortened: as §1

Sequence of CRX (O43186 whole entry): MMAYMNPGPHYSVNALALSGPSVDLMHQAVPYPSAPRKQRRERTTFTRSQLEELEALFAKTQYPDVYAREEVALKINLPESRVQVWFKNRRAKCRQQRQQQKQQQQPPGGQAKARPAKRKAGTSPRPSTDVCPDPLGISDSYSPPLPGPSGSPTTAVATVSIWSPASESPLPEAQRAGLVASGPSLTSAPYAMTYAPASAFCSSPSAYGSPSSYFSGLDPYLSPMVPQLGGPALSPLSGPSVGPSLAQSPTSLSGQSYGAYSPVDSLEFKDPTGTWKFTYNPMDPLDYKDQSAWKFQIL
Sequence of SPIB (Q01892 whole entry): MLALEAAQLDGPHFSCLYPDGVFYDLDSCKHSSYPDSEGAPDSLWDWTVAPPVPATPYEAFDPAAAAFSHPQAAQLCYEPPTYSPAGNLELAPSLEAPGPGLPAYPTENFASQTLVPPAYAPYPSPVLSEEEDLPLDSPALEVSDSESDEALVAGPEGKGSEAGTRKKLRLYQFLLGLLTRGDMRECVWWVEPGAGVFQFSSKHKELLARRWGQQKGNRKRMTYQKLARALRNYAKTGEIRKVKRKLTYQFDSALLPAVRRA
Sequence of ETV1 (P50549 whole entry): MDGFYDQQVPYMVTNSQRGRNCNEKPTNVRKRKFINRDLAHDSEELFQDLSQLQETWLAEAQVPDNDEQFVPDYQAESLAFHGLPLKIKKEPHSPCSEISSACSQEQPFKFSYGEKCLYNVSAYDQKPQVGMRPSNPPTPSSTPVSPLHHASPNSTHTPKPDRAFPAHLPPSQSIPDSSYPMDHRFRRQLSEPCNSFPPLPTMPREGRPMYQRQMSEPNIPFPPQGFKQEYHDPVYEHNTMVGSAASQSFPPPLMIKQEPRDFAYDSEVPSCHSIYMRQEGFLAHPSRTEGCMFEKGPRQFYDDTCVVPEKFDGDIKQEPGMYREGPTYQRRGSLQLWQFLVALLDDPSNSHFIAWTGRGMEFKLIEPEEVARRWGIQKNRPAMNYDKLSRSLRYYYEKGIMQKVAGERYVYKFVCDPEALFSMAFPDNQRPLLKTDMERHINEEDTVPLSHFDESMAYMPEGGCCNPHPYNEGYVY
Sequence of ETV5 (P41161 whole entry): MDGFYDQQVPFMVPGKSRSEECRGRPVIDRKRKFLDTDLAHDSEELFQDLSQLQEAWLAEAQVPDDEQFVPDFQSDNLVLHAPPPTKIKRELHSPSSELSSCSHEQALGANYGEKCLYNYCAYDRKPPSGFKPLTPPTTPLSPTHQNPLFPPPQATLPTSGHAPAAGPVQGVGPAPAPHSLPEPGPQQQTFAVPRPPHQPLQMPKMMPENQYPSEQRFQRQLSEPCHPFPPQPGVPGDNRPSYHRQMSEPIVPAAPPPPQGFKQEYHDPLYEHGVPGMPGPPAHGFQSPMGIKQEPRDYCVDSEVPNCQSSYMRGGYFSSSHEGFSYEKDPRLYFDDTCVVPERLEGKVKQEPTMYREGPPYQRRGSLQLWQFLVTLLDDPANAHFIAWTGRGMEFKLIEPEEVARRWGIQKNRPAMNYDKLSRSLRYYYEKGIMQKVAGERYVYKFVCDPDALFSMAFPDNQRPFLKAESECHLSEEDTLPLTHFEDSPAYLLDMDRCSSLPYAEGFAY
Sequence of ELF4 (Q99607 whole entry): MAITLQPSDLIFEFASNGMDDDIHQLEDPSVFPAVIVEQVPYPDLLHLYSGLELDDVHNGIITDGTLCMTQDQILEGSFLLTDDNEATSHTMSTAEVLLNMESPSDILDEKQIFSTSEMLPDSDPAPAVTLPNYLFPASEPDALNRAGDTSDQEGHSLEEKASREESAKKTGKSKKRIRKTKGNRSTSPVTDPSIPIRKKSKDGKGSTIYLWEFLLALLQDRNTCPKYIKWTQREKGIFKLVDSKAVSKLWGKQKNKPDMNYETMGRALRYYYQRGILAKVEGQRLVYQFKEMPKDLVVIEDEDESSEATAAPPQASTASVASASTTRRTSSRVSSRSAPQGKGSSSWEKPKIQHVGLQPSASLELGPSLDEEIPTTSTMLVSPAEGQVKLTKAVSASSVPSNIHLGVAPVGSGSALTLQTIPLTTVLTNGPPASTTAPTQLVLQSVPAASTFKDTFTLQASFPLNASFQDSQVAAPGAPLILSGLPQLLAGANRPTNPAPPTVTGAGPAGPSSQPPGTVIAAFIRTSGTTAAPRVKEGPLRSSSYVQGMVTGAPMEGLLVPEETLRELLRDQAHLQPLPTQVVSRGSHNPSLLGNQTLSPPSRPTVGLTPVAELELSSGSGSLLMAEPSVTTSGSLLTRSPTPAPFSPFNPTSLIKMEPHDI
Sequence of HSF1 (Q00613 whole entry): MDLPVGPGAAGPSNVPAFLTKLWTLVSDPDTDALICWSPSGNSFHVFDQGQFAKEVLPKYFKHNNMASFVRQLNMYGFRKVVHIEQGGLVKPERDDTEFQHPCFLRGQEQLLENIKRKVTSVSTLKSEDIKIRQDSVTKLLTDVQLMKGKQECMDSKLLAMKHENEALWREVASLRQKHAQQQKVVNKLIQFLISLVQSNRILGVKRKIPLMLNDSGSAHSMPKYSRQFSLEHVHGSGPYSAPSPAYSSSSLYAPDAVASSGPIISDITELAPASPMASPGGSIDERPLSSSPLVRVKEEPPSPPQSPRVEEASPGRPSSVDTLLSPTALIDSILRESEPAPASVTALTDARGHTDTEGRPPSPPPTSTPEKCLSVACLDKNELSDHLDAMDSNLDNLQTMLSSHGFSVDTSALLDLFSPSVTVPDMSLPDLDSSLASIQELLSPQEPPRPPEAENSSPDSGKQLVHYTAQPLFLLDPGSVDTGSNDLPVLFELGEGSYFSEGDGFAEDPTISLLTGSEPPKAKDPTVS
Sequence of ELF1 (P32519 whole entry): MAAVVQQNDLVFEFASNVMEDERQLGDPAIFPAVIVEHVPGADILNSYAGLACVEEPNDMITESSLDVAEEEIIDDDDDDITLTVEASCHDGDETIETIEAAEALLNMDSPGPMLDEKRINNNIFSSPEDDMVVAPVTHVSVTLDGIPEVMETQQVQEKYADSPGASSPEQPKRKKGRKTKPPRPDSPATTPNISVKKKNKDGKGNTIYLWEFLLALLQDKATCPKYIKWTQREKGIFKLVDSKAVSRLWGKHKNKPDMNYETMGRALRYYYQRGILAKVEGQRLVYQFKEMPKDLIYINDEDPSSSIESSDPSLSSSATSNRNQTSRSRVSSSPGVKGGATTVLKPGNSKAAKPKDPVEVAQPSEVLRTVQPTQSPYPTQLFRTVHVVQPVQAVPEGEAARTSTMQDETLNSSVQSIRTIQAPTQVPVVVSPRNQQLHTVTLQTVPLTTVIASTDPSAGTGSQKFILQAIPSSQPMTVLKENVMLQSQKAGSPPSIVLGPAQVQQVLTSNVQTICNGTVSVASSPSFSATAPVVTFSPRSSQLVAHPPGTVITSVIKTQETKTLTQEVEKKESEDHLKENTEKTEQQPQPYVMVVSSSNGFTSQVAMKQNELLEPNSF

Q: CCGATC was tested. Which binding signal (FLI1) did it give?
A: 1.38 fold enrichment (6-mer frequency, TF over GST control)

Q: And the binding signal (ELK1)?
A: 1.25 fold enrichment (6-mer frequency, TF over GST control)

Q: And the binding signal (GABPA)?
A: 1.21 fold enrichment (6-mer frequency, TF over GST control)

Q: What about the binding signal (ERG) of the same sequence?
A: 1.24 fold enrichment (6-mer frequency, TF over GST control)

Q: And the binding signal (ELF1)?
A: 1.28 fold enrichment (6-mer frequency, TF over GST control)

Q: And the binding signal (EHF)?
A: 1.24 fold enrichment (6-mer frequency, TF over GST control)

Q: And the binding signal (SPI1)?
A: 1.18 fold enrichment (6-mer frequency, TF over GST control)

Q: And the binding signal (SPIB)?
A: 1.17 fold enrichment (6-mer frequency, TF over GST control)

Q: And the binding signal (ELK3)?
A: 1.17 fold enrichment (6-mer frequency, TF over GST control)

Q: What about the binding signal (FEV) of the same sequence?
A: 1.24 fold enrichment (6-mer frequency, TF over GST control)

Q: And the binding signal (ETV5)?
A: 1.25 fold enrichment (6-mer frequency, TF over GST control)

Q: What about the binding signal (HSF1) of the same sequence?
A: 1.23 fold enrichment (6-mer frequency, TF over GST control)

Q: What about the binding signal (SPIC) of the same sequence?
A: 1.27 fold enrichment (6-mer frequency, TF over GST control)

Q: What about the binding signal (ELF4) of the same sequence?
A: 1.2 fold enrichment (6-mer frequency, TF over GST control)

Q: And the binding signal (ELK4)?
A: 1.13 fold enrichment (6-mer frequency, TF over GST control)

Q: And the binding signal (ETV2)?
A: 1.19 fold enrichment (6-mer frequency, TF over GST control)

Q: And the binding signal (ELF3)?
A: 1.4 fold enrichment (6-mer frequency, TF over GST control)

Q: What about the binding signal (CRX) of the same sequence?
A: 1.36 fold enrichment (6-mer frequency, TF over GST control)

Q: And the binding signal (ETV1)?
A: 1.12 fold enrichment (6-mer frequency, TF over GST control)
